Growth data for 13 molecules are collected here from PubChem BioAssay (NCI).

Among the test systems are SK-MEL-2 melanoma; EKVX NSCLC; SN12C renal; UO-31 renal; TK-10 renal; ACHN renal; A498 renal; CCRF-CEM leukemia; MOLT-4 leukemia; SR leukemia.
Assay in all cases: NCI-60 one-dose screen, 48 h (100 = growth as untreated, 0 = no growth, -100 = all killed)
Holding throughout (details): 10 µM unless noted

The panel holds about 83,000 compounds, 20% with a hit somewhere; the sample as a whole holds those more often.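 Results are percent growth after 48 hours of single-concentration exposure. 100 means growth as in untreated cells, lower positive values show inhibition; negative values down to -100 show cell death.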 Unmarked numbers belong to inactive results. Calls of active or inactive are those of the source. Rule for the calls: active = growth percent below 10; inactive = the rest.

With `O=C1C(Cl)=C(NCCCN(CCCNC2=C(Cl)C(=O)c3ccccc3C2=O)C2=C(Cl)C(=O)c3ccccc3C2=O)C(=O)c2ccccc21`, the growth in the assay on SK-MEL-2 melanoma was 79.4%; in the assay on EKVX NSCLC it was 80%; with SN12C renal it was 4.16% (active); with UO-31 renal, 58.1%; with TK-10 renal, 146%; with ACHN renal, 74.6%. Moreover, the growth was 100% in the assay with A498 renal, 34.6% in the assay with CCRF-CEM leukemia, 31.6% with MOLT-4 leukemia and 2.55% (active) in the assay with SR leukemia.
In the case of `O=C(CCc1nnco1)c1nc2ccc([N+](=O)[O-])cc2[nH]1`, the growth in the assay with SK-MEL-2 melanoma was 94.7%; in the assay with EKVX NSCLC it was 94%; with SN12C renal, 107%; in the assay with UO-31 renal, 74.9%; in the assay on TK-10 renal, 146%; in the assay on ACHN renal, 101%. The growth is 126% in the assay with A498 renal, 109% in the assay on CCRF-CEM leukemia, 97.9% in the assay on MOLT-4 leukemia and 91.5% in the assay on SR leukemia.
As to `C=C(C)[C@@H]1CC[C@]2(C(=O)O)CC[C@]3(C)[C@H](CC[C@@H]4[C@@]5(C)C[C@@H](CC#Cc6ccccc6)C(=O)C(C)(C)[C@@H]5CC[C@]43C)[C@@H]12`, the growth in the assay on SK-MEL-2 melanoma was 61.1%; in the assay with EKVX NSCLC, 28.6%; in the assay with SN12C renal it was 43.7%; in the assay with UO-31 renal, 28.9%; with TK-10 renal, 33.3%; with ACHN renal it was 23.8%. The growth is 32.9% in the assay with A498 renal, 24.9% with CCRF-CEM leukemia, 22.3% in the assay on MOLT-4 leukemia and 38% in the assay with SR leukemia.
As for `COCCOCCOCc1n(Cc2ccc3ccccc3c2)c2ccccc2[n+]1Cc1ccc2ccccc2c1`, the growth in the assay with SK-MEL-2 melanoma is -18.8% (active); with EKVX NSCLC, 47.4%; in the assay on SN12C renal, 11.7%; in the assay with UO-31 renal, 81.9%; with TK-10 renal it was 3.33% (active); in the assay on ACHN renal, 93.9%. Further, the growth is 12% in the assay on A498 renal, 12% in the assay with CCRF-CEM leukemia, 4% (active) in the assay with MOLT-4 leukemia and -39.5% (active) in the assay on SR leukemia.
As to `O=[N+]([O-])c1ccc(Oc2ccc(-c3ccccc3)cc2)cc1`, the growth with SK-MEL-2 melanoma is 103%; with EKVX NSCLC it was 85.1%; in the assay with SN12C renal, 96.6%; with UO-31 renal, 79.5%; with TK-10 renal it was 88.5%; with ACHN renal, 101%. Also, the growth is 84.5% in the assay with A498 renal, 78.3% with CCRF-CEM leukemia, 70.4% in the assay on MOLT-4 leukemia and 77.8% with SR leukemia.
For the molecule `NC(=O)CN1C(=O)c2ccccc2C1=O`, the growth was 108% with SK-MEL-2 melanoma; 104% with EKVX NSCLC; 97.7% in the assay on SN12C renal; 90.4% in the assay on UO-31 renal; 103% in the assay on TK-10 renal; 105% in the assay on ACHN renal. For the same molecule, the growth was 92% with A498 renal, 96.6% with CCRF-CEM leukemia, 99.1% with MOLT-4 leukemia and 87.8% in the assay on SR leukemia.
Regarding `COc1ccc2nc(-c3ccc(OC)c(OC)c3)cc(-c3nnc(SCC(=O)Nc4ccc(/C(C)=N\O)cc4)n3-c3ccccc3)c2c1`, the growth is 80.7% in the assay with SK-MEL-2 melanoma; 88.8% with EKVX NSCLC; 80.7% in the assay with SN12C renal; 54.2% in the assay with UO-31 renal; 65.9% with TK-10 renal; 75.5% with ACHN renal. For the same molecule, the growth is 77.9% in the assay on A498 renal, 40% in the assay on CCRF-CEM leukemia, 33.8% with MOLT-4 leukemia and 54.7% in the assay on SR leukemia.
As to `COC(=O)c1ccc2c(c1)NC(=O)[C@@H]1CCCN21`, the growth was 95% in the assay with SK-MEL-2 melanoma; 94.1% in the assay with EKVX NSCLC; 101% in the assay with SN12C renal; 88.1% in the assay with UO-31 renal; 127% in the assay on TK-10 renal; 103% with ACHN renal. Besides, the growth in the assay on A498 renal was 90.4%; in the assay on CCRF-CEM leukemia, 99.5%; in the assay on MOLT-4 leukemia, 84.1%; in the assay on SR leukemia it was 81.5%.
Turning to `COc1ccc2c(c1)/C(=C1\S/C(=N/c3nnc(C)s3)NC1=O)C(=O)N2Cc1ccc(Cl)cc1`, the growth in the assay on SK-MEL-2 melanoma was 43.4%; in the assay on EKVX NSCLC, 38.8%; in the assay on SN12C renal it was 51.6%; with UO-31 renal, 57.7%; with TK-10 renal, 58.4%; in the assay with ACHN renal it was 55.3%. Moreover, the growth in the assay with A498 renal is -4.96% (active); in the assay with CCRF-CEM leukemia it was 31.7%; with MOLT-4 leukemia, 24.6%; in the assay with SR leukemia it was 55.7%.
Turning to `CSc1cccc(NC(=O)Nc2nc3c(C)cccc3s2)c1`, the growth was 98.5% with SK-MEL-2 melanoma; 80.2% in the assay on EKVX NSCLC; 94.3% with SN12C renal; 84.4% with UO-31 renal; 119% with TK-10 renal; 101% in the assay on ACHN renal. The growth was 106% in the assay on A498 renal, 106% in the assay on CCRF-CEM leukemia, 99.9% in the assay with MOLT-4 leukemia and 83.7% in the assay on SR leukemia.
With `N#Cc1c(-c2ccc(Cl)cc2)cc(-c2cc3ccccc3o2)nc1SCC(=O)c1ccc(Cl)cc1`, the growth is 91% with SK-MEL-2 melanoma; 116% with EKVX NSCLC; 94.2% in the assay on SN12C renal; 79.8% in the assay on UO-31 renal; 139% with TK-10 renal; 86.9% with ACHN renal. Moreover, the growth with A498 renal is 111%; in the assay with CCRF-CEM leukemia, 106%; in the assay on MOLT-4 leukemia it was 95.1%; with SR leukemia it was 80.2%.
For `NC(=O)C(O)(c1ccccc1)c1ccccc1`, the growth with SK-MEL-2 melanoma was 105%; in the assay with EKVX NSCLC, 100%; with SN12C renal, 99%; with UO-31 renal, 93.8%; in the assay with TK-10 renal it was 97.3%; in the assay on ACHN renal, 108%. Further, the growth was 84.9% with A498 renal, 87.9% in the assay on CCRF-CEM leukemia, 98.6% in the assay on MOLT-4 leukemia and 83% in the assay on SR leukemia.
On to `COc1cc(/C=C/CO)cc(OC)c1O[C@@H]1O[C@H](CO)[C@@H](O)[C@H](O)[C@H]1O`, for which the growth with SK-MEL-2 melanoma was 108%; in the assay with EKVX NSCLC it was 95%; in the assay on SN12C renal, 96.8%; with UO-31 renal it was 97.1%; in the assay with TK-10 renal, 98.7%; in the assay with ACHN renal, 109%. The growth in the assay with A498 renal is 77.2%; with CCRF-CEM leukemia it was 96.2%; in the assay with MOLT-4 leukemia, 94.8%; in the assay with SR leukemia, 95.2%.
